From the OligoGym collection

target: AMICA1; assay: pooled miR-30 sensor sort-seq; sequence = guide strand; conditions: shRNA
Note: reference of the scale not given here.

TTTGTCTTCTGTGCTCTGGAAA was tested. Which sensor-assay potency score (higher = more potent) did it give?
Its sensor-assay potency score (higher = more potent) is -0.894.

For TTTTCAAGTGAGTTGTTCCGAT, which sensor-assay potency score (higher = more potent) is on record?
The sensor-assay potency score (higher = more potent) was -0.169.

For TATAGCACATATTCGTCCTTGG, which sensor-assay potency score (higher = more potent) is on record?
Its sensor-assay potency score (higher = more potent) is -0.0697.

With TATCTCTGGATTAGTCTTCTTC as the sequence, how does the sensor-assay potency score (higher = more potent) read?
The sensor-assay potency score (higher = more potent) was -0.382.

TGAATATACATTTGTCTTCTGT was tested. Which sensor-assay potency score (higher = more potent) did it give?
Its sensor-assay potency score (higher = more potent) is -0.514.

With TTGCACATCTTGGAGCAGGAGA as the sequence, how does the sensor-assay potency score (higher = more potent) read?
Its sensor-assay potency score (higher = more potent) is -0.908.

TATACATTTGTCTTCTGTGCTC was tested. Which sensor-assay potency score (higher = more potent) did it give?
Its sensor-assay potency score (higher = more potent) is -0.0847.

For AATAGTATAGCACATATTCGTC, which sensor-assay potency score (higher = more potent) is on record?
The sensor-assay potency score (higher = more potent) was -1.02.

With TCTGGATTAGTCTTCTTCGTGT as the sequence, how does the sensor-assay potency score (higher = more potent) read?
Its sensor-assay potency score (higher = more potent) is -0.36.

Which sensor-assay potency score (higher = more potent) does the source give for TATCAGAACAGGGAGCAGCAGG here?
Its sensor-assay potency score (higher = more potent) is -0.745.

TCTATCTTGAATATACATTTGT was tested. Which sensor-assay potency score (higher = more potent) did it give?
The sensor-assay potency score (higher = more potent) was -0.466.

For TTCTTGAACACCAGGTTCCCTA, which sensor-assay potency score (higher = more potent) is on record?
The sensor-assay potency score (higher = more potent) was -1.01.

target: AMOTL1; assay: as above; conditions: shRNA

Which sensor-assay potency score (higher = more potent) does the source give for TAGCAGTCTCTAGTCGATCTCG here?
Its sensor-assay potency score (higher = more potent) is -0.33.

For TAATCATAGCATCTTTCTCTAT, which sensor-assay potency score (higher = more potent) is on record?
The sensor-assay potency score (higher = more potent) was -1.

For TTAACTTTGTTTGCAAACCTAC, which sensor-assay potency score (higher = more potent) is on record?
Its sensor-assay potency score (higher = more potent) is 0.352.

How did the sensor-assay potency score (higher = more potent) turn out when TTGTCAGTCTGTGTGCTGCTGT was run?
The sensor-assay potency score (higher = more potent) was 0.0814.

With TTGCAGTCCGCACTGCTGCTAA as the sequence, how does the sensor-assay potency score (higher = more potent) read?
The sensor-assay potency score (higher = more potent) was -0.698.

Which sensor-assay potency score (higher = more potent) does the source give for TTCTTGAGTGAGGTTTTCCGTG here?
Its sensor-assay potency score (higher = more potent) is -0.593.

Which sensor-assay potency score (higher = more potent) does the source give for TTTTTCAAACTTGTGGAGCTTG here?
Its sensor-assay potency score (higher = more potent) is 0.0773.

TTCTTTTTCAAACTTGTGGAGC was tested. Which sensor-assay potency score (higher = more potent) did it give?
Its sensor-assay potency score (higher = more potent) is -0.646.

For TTTCTCAACATATGCTTGCTTC, which sensor-assay potency score (higher = more potent) is on record?
The sensor-assay potency score (higher = more potent) was -0.629.
